# Compound activity from PubChem BioAssay.
# JMJD2A Tudor = blocks the human JMJD2A Tudor domain; AID 504339; 390,000 compounds, 4.4% hits; O75164; AlphaScreen JMJD2A-Tudor / H3K4me3 peptide binding; Potency, µM (titrated, usually from 114 µM), without a hit: at the top dose activity change, negative = inhibition, hits mostly inhibitors; also: potency is read from the fitted curve at half-maximal effect; % is scaled to controls: 0 for no effect and ±100 for the full control effect; nearly all actives have a fitted effect of over 50% in size
# Six1-Eya2 blk = inhibitors of human Six1/Eya2 interaction; activity change, % (concentration not given with the values); AID 651725; Q15475+O00167; 360,000 compounds, 0.56% hits; AlphaScreen GST-Six1/His-Eya2 binding, biochemical; active compounds read low; in the data active = activity change below about -65%; inconclusive = mostly about -30% to -63%; also: % is scaled to controls: 0 for no effect and ±100 for the full control effect
#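 AlphaScreen with GST-Six1 and His-Eya2 (5X mix: 250 nM and 500 nM), glutathione donor and nickel acceptor beads; buffer 50 mM Tris pH 8.0, 300 mM NaCl, 1 mM TCEP; 1 h at 37 C in the dark.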
# CtBP-E1A inh = inhibitors of CtBP/E1A interaction; AID 651724; 340,000 compounds, 0.49% hits; activity change, % (test concentration not listed); AlphaScreen GST-E1A/His-CtBP binding, 1536-well; active compounds read low; in the data active = activity change below about -65%; inconclusive = mostly about -30% to -63%; also: % is scaled to controls: 0 for no effect and ±100 for the full control effect
#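 GST-E1A and His-tagged CtBP (125 nM each as 5X stock) were preincubated with pin-transferred compound for 2 h at 37 °C in the dark, then glutathione donor and nickel acceptor beads were added for 1 h before AlphaScreen reading.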
# BAZ2B inh = BAZ2B (human) inhibition; Q9UIF8; Potency, µM (titrated, usually from 114 µM), inactives show at the top dose activity change, negative = inhibition, actives largely listed as inhibitors; AlphaScreen BAZ2B-H3K14Ac peptide displacement; AID 504333; 360,000 compounds, 4.4% hits; also: potency is read from the fitted curve at half-maximal effect; % is scaled to controls: 0 for no effect and ±100 for the full control effect; nearly all actives have a fitted effect of over 60% in size
#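 AlphaScreen displacement: compounds (up to 110uM) incubated 30 min at room temperature with a preformed 50 nM BAZ2B/50 nM biotinylated H3K14Ac peptide complex in PBS pH 7.4 with Tween-20. Donor and acceptor beads at 10 ug/mL final added, 20 min light-protected before reading.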
# G9a block = G9a (human) methyltransferase inhibition; Potency, µM (top dose mostly 102 µM), without a hit: at the top dose activity, negative = inhibition, most hits filed as inhibitors; G9a H3K9 monomethylation, AlphaScreen, 2 h; 350,000 compounds, 8.8% hits; Q96KQ7; also: potency is read from the fitted curve at half-maximal effect; % is scaled to controls: 0 for no effect and ±100 for the full control effect; nearly all actives have a fitted effect of over 75% in size
# Target sequence (Q96KQ7 913-1193 limits assumed): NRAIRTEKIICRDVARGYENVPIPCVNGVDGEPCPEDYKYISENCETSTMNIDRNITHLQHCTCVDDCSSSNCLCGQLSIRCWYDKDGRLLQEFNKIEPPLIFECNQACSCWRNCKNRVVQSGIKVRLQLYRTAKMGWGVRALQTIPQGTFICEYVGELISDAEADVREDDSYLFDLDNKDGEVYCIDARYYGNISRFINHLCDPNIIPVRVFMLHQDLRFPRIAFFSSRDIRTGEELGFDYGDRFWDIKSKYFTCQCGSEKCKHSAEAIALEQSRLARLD
#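 G9a (20 nM) preincubated 15 min RT with compounds, then 500 nM biotinylated H3K9 peptide and 20 uM SAM added; 2 h RT reaction. Monomethyl-H3K9 product detected by AlphaScreen with anti-H3K9me1 antibody, streptavidin donor and anti-rabbit IgG acceptor beads.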
# HP1b binding inh = blocks HP1-beta chromodomain binding to methylated histone tails; P83916; AlphaScreen HP1-beta / biotin-H3K9me3 peptide binding; 390,000 compounds, 0.56% hits; Potency, µM (top dose mostly 114 µM), for the others: top-dose activity change, negative = inhibition, actives largely listed as inhibitors; also: potency is read from the fitted curve at half-maximal effect; nearly all actives have a fitted effect of over 70% in size
# Target sequence (P83916 whole entry, looked up): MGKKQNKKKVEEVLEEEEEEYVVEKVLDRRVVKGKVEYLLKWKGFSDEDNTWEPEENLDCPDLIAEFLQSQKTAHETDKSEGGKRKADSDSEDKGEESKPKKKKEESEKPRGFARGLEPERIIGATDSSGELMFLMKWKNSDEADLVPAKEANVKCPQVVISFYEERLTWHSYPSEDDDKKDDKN
#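 AlphaScreen: HP1-beta (50 nM) preformed 30 min with biotin-H3(1-18)K9me3 peptide (50 nM) in PBS pH 7.4, 0.01% Tween-20. Compound added for 30 min at RT, then streptavidin donor/nickel chelate acceptor beads (10 ug/mL) for 30 min.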
# Active calls of the source: *; ? = inconclusive; / = not tested or not shown; [ ] = dose if it differs, or a comment. Compounds with a hit are over-represented: about 10% of the library has one in this group of screens. Unless noted, calls follow the shape of the dose curve; as a rule, active = well fitted inhibition curve with a large enough effect; inconclusive = small, poorly fitted or top-dose-only effect; inactive = no such curve, though single readings can be large or run the other way.
SMILES,JMJD2A Tudor,Six1-Eya2 blk,CtBP-E1A inh,BAZ2B inh,G9a block,HP1b binding inh
CCOC(=O)c1c(NC(=O)CSc2ncn[nH]2)sc(C(=O)N(C)C)c1C,-5.5%,-2.7,-2.1,8.2%,50.1µM*,12.4%
COc1cc2[nH]c(=S)nc(NCCc3ccc(S(N)(=O)=O)cc3)c2cc1OC,-15.2%,-89.5*,-90.2*,-23.9%,12.6µM*,116.0%
COc1ccccc1N1CCN(C(=O)c2coc(=O)c(Br)c2)CC1,-3.4%,6.9,8.8,-3.5%,?,35.0%
Cc1sc(N)nc1-c1ccccc1,-30.7%,-2.0,1.2,-12.7%,-49.6%,-5.6%
CCc1ccc(CNc2ccc3c(c2)ncn3C(C)(C)C)cc1,63.1µM*,-13.9,-6.6,44.7µM*,50.1µM*,?
Cc1ccc(Sc2c(C)nn(C(=O)COc3ccccc3Br)c2C)cc1,23.2%,/,/,21.0%,-5.0%[59 µM],45.7%
Cc1ccc(OCCC(=O)OCC(=O)N2CCN(S(=O)(=O)c3ccc(Cl)cc3)CC2)cc1,-9.8%,-1.8,7.7,40.8%,-2.8%,32.4%
CCN(CC)c1ccc(CN2CCC(C(=O)NCc3ccc(C)cc3)CC2)cc1,20µM*,-21.8,-9.5,-13.3%,/,?
O=C(CSc1ncn[nH]1)c1ccccc1,25.1µM*,3.2,4.3,?,3.16µM*,-70.3%
Cc1cc(C)c(COc2ccc(/C=N/n3c(C)n[nH]c3=S)cc2)c(C)c1,79.4µM*,-8.4,-9.6,?,?,?
Cc1nc(Cl)cc(CS(=O)(=O)c2ccc(Cl)cc2)n1,-10.7%,0.2,4.3,79.4µM*,?,11.3%
CCOC(=O)/C(C#N)=C/c1cn(CCC(=O)O)nc1-c1cccc(Br)c1,-18.0%,7.0,2.0,-26.4%,-43.1%,7.4%
O=C(Oc1c(Cl)cc(Cl)c2cccnc12)c1ccco1,89.1µM*,-92.3*,-14.4,?,?,23.4%
O=C(O)c1csc(-c2cccs2)n1,-7.5%,4.5,-17.3,-17.6%,79.4µM*,21.6%
COc1cc(SC)ccc1C(=O)Nc1ccc2c(c1)OCCO2,-14.5%,-4.2,-4.6,-22.4%,50.1µM*,3.4%
Cc1cccc(C(C)C)c1NC(=O)c1c(-c2ccccc2)noc1C,-4.8%,7.2,2.3,-36.6%,-46.6%,34.4%
COc1ccc(C(=O)Nc2cccc(/C=C(\CCC(=O)O)c3nc4ccccc4s3)c2)cc1,-29.4%[11.4 µM],-6.5,-6.5,79.4µM*,-2.7%[12.7 µM],31.6µM*
COc1ccc(-c2[nH]ncc2C(=O)NCc2ccc(F)cc2)cc1,-10.2%,/,/,-3.2%,7.2%[59 µM],18.3%
O=[N+]([O-])c1ccc(-c2cnc(SCc3ccccc3Cl)[nH]2)cc1,?,-25.7,-17.1,31.6µM*,35.5µM*,?
Cn1cccc1C(=O)N1CCC[C@@]2(CCN(c3ncccn3)C2)C1,/,/,/,/,0.1%[12.7 µM],/
COc1ccc2nc(SCC(=O)Nc3cc(OC)c(OC)cc3C(=O)O)c(C)cc2c1,?,12.3,-20.3,-30.8%,56.2µM*,19.6%
Cc1ccc(S(=O)(=O)NC(=O)NC2CCCCCCC2)cc1,/,/,/,/,-5.9%[12.7 µM],/
CCOC(=O)COn1c(-c2cccc(Cl)c2)nc2ccc([N+](=O)[O-])cc21,-8.3%,3.0,13.3,-4.3%,50.1µM*,44.7%
CCOc1ccc(NC(=S)N2CCn3c(nc4ccccc43)C2)cc1,/,/,/,-11.3%,3.4%,/
O=C(c1ccccc1)N1CCN(C(=O)c2ccc([N+](=O)[O-])cc2)CC1,2.8%,4.9,4.2,-4.5%,0.4%[59 µM],28.9%
SMILES,JMJD2A Tudor,Six1-Eya2 blk,CtBP-E1A inh,BAZ2B inh,G9a block,HP1b binding inh
Cc1ccc(NC(=O)c2ccco2)c(NC(=O)c2ccccc2C)c1,50.1µM*,-21.0,0.0,-2.3%,15.6%,31.9%
O=[N+]([O-])c1ccc(N2CCN(Cc3ccncc3)CC2)cc1,22.4µM*,-7.7,/,50.1µM*,31.6µM*,?
COC(=O)C1=C(C)OC(N)=C(C#N)C1c1ccc(OC)c(OC)c1OC (stereo not given),5.2%[57.1 µM],-0.2,-11.8,6.2%,-0.9%[12.7 µM],25.1%
COc1ccc2c(C)cc(SCC(=O)Nc3ccc(Cl)cn3)nc2c1,-25.2%,1.7,-2.1,-25.1%,12.6µM*,-10.7%
CC(=O)c1cc(-c2ccccc2)n(CCC(=O)NC2CCC(C)CC2)c1C (stereo not given),-5.3%[57.1 µM],1.4,-7.0,-26.8%,22.9%,14.5%
Cc1ccc(-c2csc(N/N=C/C=C/c3ccccc3)n2)cc1,-13.2%,-0.7,1.7,-33.7%[57.1 µM],-10.1%,-11.0%
CCOC(=O)c1ccc(NC(=O)CSc2nnc(CNc3ccc(C)cc3)n2C)cc1,-19.4%,-12.9,-5.9,13.3%,-1.8%[59 µM],57.6%
O=C(NC1CCCCC1)C1c2ccccc2OCC(=O)N1CCc1c[nH]c2ccccc12 (stereo not given),/,7.0,12.3,/,/,/
COC(=O)c1ccccc1NC(=S)NC(=O)COc1ccccc1Cl,-12.5%,7.6,5.5,5.3%,?,27.5%
COc1ccccc1NC(=O)Cn1cc(S(=O)(=O)Cc2ccccc2)c2ccccc21,-23.1%,/,/,-27.0%,?,8.0%
C#CCOCCOCCOCCNc1nc(N2CCN(C(=O)[C@H](CO)n3cc([C@@H](N)C(C)C)nn3)CC2)nc(N2CCN(C(=O)[C@H](CO)n3cc([C@@H](N)C(C)C)nn3)CC2)n1,79.4µM*,-11.4,-8.6,/,/,22.6%
CC(N=Cc1cccc(O)c1O)c1ccccc1 (stereo not given),44.7µM*,-18.8,3.2,50.1µM*,1.26µM*,?
COc1ccccc1CNC(=O)CN1C(=O)c2cccnc2Oc2ccccc21,-17.8%,/,/,2.5%,-3.9%[59 µM],18.0%
CC1(C(=O)NS(=O)(=O)c2ccc(C#N)cc2)CCN1C(=O)Cc1cc(F)ccc1F (stereo not given),/,11.6,2.7,/,/,/
